# Measured values reported in PubChem BioAssay (NCI).
# Compounds without any hit were thinned out: in the full panel of roughly 83,000, 20% have a hit.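 Note: values are percent growth. 100 is the growth of untreated cells, values between 100 and 0 indicate rising inhibition; between -100 and 0 indicates cell death.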 A number with no mark means an inactive call. Calls of active or inactive are those of the source.
# Test system: SK-MEL-28 melanoma
# Test: NCI-60 one-dose screen, 48 h (100 = growth as untreated, 0 = no growth, -100 = all killed)
# Conditions: 10 µM unless noted
# Method: Growth inhibition of the SK-MEL-28 human tumor cell line is measured as a screen for anti-cancer activity. Cells are grown in 96 well plates and exposed to the test compound for 48 hours. Compounds are tested at a single concentration, which is 10^-5 M for most compounds. The reported endpoint is percent growth (GI% or GIPRCNT), where numbers from 0 - 100% represent growth inhibition, and numbers from -100% - 0 represent cell death. For example, a value of 40 represents 60% growth inhibition. A value of 0 means no net growth occurred over the course of the experiment. A value of -40 indicates 40% of cells at the beginning of the experiment died by the end of the experiment. A value of -100 means all cells are dead at the end of the experiment.
# NCI-60 Human Tumor Cell Lines Screen was performed using the standard one-dose NCI protocol, which is described in more detail at https://dtp.cancer.gov/discovery_development/nci-60/default.htm.
# Compounds with GIPRCNT values below 10 were considered active. Activity score was based on GIPRCNT using the following formula: […]
# Score is 0 for GIPRCNT values of 100 or above, 50 for GIPRCNT values of 0, and 100 for GIPRCNT values of -100.
row,SMILES,growth
1,O=C(Cn1cc(CN2CCCCCC2)nn1)Nc1ccc2c(ccn2Cc2ccccc2)c1,99.9%
2,CCCCCCCCCCCCCCCCCCOc1ccccc1CC(=O)NCC[N+]1(C)CCCC1,84.2%
3,CN(C)CCNc1nc2c3cc(Cl)ccc3nn2c2ccccc12,96.3%
4,O=C1/C(=C/c2ccccc2Br)COc2ccc(O)c(O)c21,42.3%
5,COC(C(=O)[C@@H](O)[C@@H](C)O)[C@@H]1Cc2cc3cc(O[C@H]4C[C@@H](O[C@H]5C[C@@H](O)[C@H](O)C(C)O5)[C@H](O)C(C)O4)c(C)c(O)c3c(O)c2C(=O)[C@H]1O[C@H]1C[C@@H](O[C@H]2C[C@@H](O[C@H]3C[C@@H](O)[C@H](OC)C(C)O3)[C@@H](O)C(C)O2)[C@H](O)C(C)O1 (stereo not given in full),-34.1% (active)
6,COc1cc2c(c(OC)c1OC)-c1ccc(OC)c(=O)cc1[C@@H](NC(=O)CCl)CC2,47%
7,O=[N+]([O-])c1ccc(S(=O)(=O)N2CCN(C3=NS(=O)(=O)c4ccccc4N3c3ccccc3)CC2)cc1,135%
8,COC(=O)[C@H]1CCCN1C[C@@H](O)CN1C(=O)/C(=C\c2cc(OC)c(OC)c(OC)c2)c2ccccc21,123%
9,O=C1c2cccnc2C(=O)c2c1c(C(=O)NCCCN1CCCCC1)c1ccccn21,13.8%
10,COc1ccc2cc(-c3ccc(NC(C)=O)c(=O)o3)ccc2c1,104%
11,O=[N+]([O-])/C(=C/C=C/c1ccccc1)c1ccccc1,12.6%
12,COc1cc(NC(C)CCCNC(C)C)c2ncccc2c1OC (stereo not given),108%
13,C=C(C)[C@@H]1CC[C@]2(C(=O)NCCNCCN)CC[C@]3(C)[C@H](CC[C@@H]4[C@@]5(C)C/C(=C/c6ccncc6)C(=O)C(C)(C)[C@@H]5CC[C@]43C)[C@@H]12,99.2%
14,CCCCCOc1ccc(C(=O)/C(Br)=C/C(=O)O)cc1,87.4%
15,Fc1ccc(Nc2nc3nonc3nc2Nc2ccc(I)cc2)cc1,17.1%
16,N#Cc1cnc(NCCc2ccncc2)nc1-n1cnc2ccccc21,80.9%
17,COc1cc(OC)cc(C2=C3CC[C@@H]4[C@H](CC[C@]5(C)C(=O)CC[C@@H]45)C3=CC3C(O)c4cccnc4N4C(=O)COC234)c1 (stereo not given in full),115%
18,Cn1c(-c2ccc(Br)cc2)c(O)c(=O)c2c(F)cccc21,67.2%
19,CSc1nnc(-c2cnn3c2NC(c2ccccc2)C3)n1-c1ccc(C(F)(F)F)cc1 (stereo not given),71.7%
20,COc1cc(CNS(=O)(=O)c2ccc(C)cc2)ccc1OCc1cn(-c2ccc(F)cc2)nn1,87.9%

row,SMILES,growth
1,O=C(Cn1c(-c2ccc([N+](=O)[O-])cc2)nc2ccccc21)NNC(=O)c1cccnc1,108%
2,CC(C)N1CCN(Cc2ccc3c(NNC(=O)c4ccccc4)nc4cc(F)ccc4n23)CC1,29.5%
3,O=C1/C(=C/c2ccc(F)cc2)COc2ccc(O)cc21,103%
4,O=C1/C(=C/c2cccs2)SC(=S)N1CCCN1CCOCC1,95.8%
5,COc1ccc(-c2nc(SCC(C)C)nc(N/N=C\c3ccc(F)cc3)c2C#N)cc1,98.8%
6,N#Cc1cccc(F)c1,117%
7,N#Cc1c(N)nnn1Cc1cc(=O)oc2c1ccc1ccccc12,113%
8,O=c1c2cc(-c3ccccc3)sc2nc2sc(-c3ccccc3)nn12,107%
9,CC1Cc2c(Cl)ncnc2N(C)c2ccc(F)cc21 (stereo not given),86.5%
10,COc1cc(-c2nc3cc(Cl)c(Cl)cc3[nH]2)ccc1OCC(=O)N=Nc1c(O)[nH]c2ccc([N+](=O)[O-])cc12,82%
11,CC(C)n1cnc2c(=S)nc[nH]c21,131%
12,C=C(C)[C@@H]1CC[C@]2(C(=O)NCC#CCN3CCN(C)CC3)CC[C@]3(C)[C@H](CC[C@@H]4[C@@](C)(CCC#N)[C@H](C(=C)C)CC[C@]43C)[C@@H]12,78.1%
13,COc1cccc(NC(=O)Cn2cc(CN3CCN(c4ccnc5cc(Cl)ccc45)CC3)nn2)c1,102%
14,Cc1cccc(Cl)c1NC(=O)c1ccc2nc(NC(=O)NCCN(C)C)sc2c1,87.6%
15,CCCCCCCCn1ccc2cc(NC(=O)CN3CCN(c4nc(C)cc(Cl)n4)CC3)ccc21,98%
16,C[C@]12C=CC(=O)C=C1CCC1C2[C@@H](O)C[C@@]2(C)C1CC[C@]2(O)C(=O)COC(=O)CCC(=O)O (stereo not given in full),107%
17,O=C1CC(N2C(=O)/C(=C/C(Cl)=C\c3ccc([N+](=O)[O-])cc3)SC2=S)C(=O)N1c1ccc(Cl)cc1 (stereo not given),18.2%
18,N#Cc1nn(-c2cc(=O)[nH]c3ccc(Cl)cc23)c(N)c1C#N,104%
19,CCNc1nc(-c2ccc(Cl)c(OC)c2)c(-c2ccnc(NCCCNS(=O)(=O)c3ccc(Cl)cc3)n2)s1,38.9%
20,CN(C)c1ccc(Nc2cc(-c3cccc(OC(F)(F)F)c3)nc3ccc(N4CCCC4)cc23)cc1,-85.3% (active)
